In the supplement of paper PMC4380459:

tested on: tubulin (bovine brain); experiment: tubulin polymerization end-point dOD, fold change relative to DMSO vehicle; higher = more polymerization (stabilization); conditions: 50 µM; 60 min; 37 °C
Summary of the method: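 Plates were warmed to 37°C in a Tecan reader and read at 340 nm every minute for 1 hour. Beforehand, bovine brain tubulin (4 mg/ml in G-PEM buffer containing PIPES pH 6.9, MgCl2, EGTA and GTP) from the Cytoskeleton HTS-Tubulin polymerization kit was assembled on ice with compound at a final 50 μM in 0.5% DMSO in 384-well plates. Each value is the end-point change in optical density, expressed as percent fold change relative to DMSO vehicle, with runs scaled using the means and standard deviations of DMSO and reference-control wells.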

| Compound | tubulin polymerization end-point dOD |
| --- | --- |
| Cc1ccc(NC(=O)c2cc(F)c(Cl)cc2Cl)nc1 | -57.6% |
| COc1cc(Br)c(-c2cc3cc(Cl)ccc3oc2=O)cc1OC | 77.7% |
| COc1cc(CNc2ccc(Br)cc2)cc(OC)c1OC | -37.3% |
| CCc1ccccc1NC(=O)CSc1nc2cc3c(cc2cc1C#N)OCCO3 | -23.9% |
| Cc1ccccc1/C=N/N=C1\NC(=O)C(Cc2ccccc2C)S1 (stereo not given) | -10.8% |
| O=C(Nc1ccc(N2CCCCCC2)cc1)C1COc2ccccc2C1 (stereo not given) | 37.7% |
| Cc1cccc2cc3c(N)c(C(=O)Nc4ccccc4N4CCOCC4)sc3nc12 | 411% |
| O=C1NC(c2c(-c3ccccc3)[nH]c3ccccc23)Nc2ccccc21 (stereo not given) | -92.1% |
| COc1cc(C(=O)Nc2ccc3c(c2)CCN3C(C)=O)cc2c1OCCO2 | -17% |
| Cc1ccc(C(=O)CSc2nc3c(C)cccc3cc2C#N)cc1 | -15.2% |
| O=C(Nc1ccc2c(c1)OCCO2)C(=O)Nc1cccc2ncccc12 | -9.86% |
| CCc1ccccc1NC(=O)CSc1nc2cc3c(cc2cc1C#N)OCO3 | 56.6% |
| Cc1ccc(C(=O)Nc2nc3ccc(Cl)cc3s2)cn1 | -82.9% |
| COc1ccc2cc(CN(Cc3ccco3)C(=O)c3cccs3)c(=O)[nH]c2c1 | 91.2% |
| Cc1cccc(Cc2cnc(NC(=O)c3sc4ccccc4c3Cl)s2)c1 | 81.7% |
| COc1ccc(/C=N/NC(=O)c2cccc(F)c2)cc1Br | -16.1% |
| O=C(Nc1ncc(Cc2ccc(Cl)cc2)s1)c1cccnc1 | 7.93% |
| Cc1cnc(C(=O)Nc2ncc(Cc3ccc(C)c(Cl)c3)s2)cn1 | -19.2% |
| CC(=O)c1c(C)cc(C)c(CSc2nnc(-c3ccc(F)cc3)n2C)c1C | -75.9% |
| Cc1cccc2cc(C#N)c(SCC(=O)c3ccc(F)cc3)nc12 | -11.1% |
| COc1cccc2sc(NC(=O)C3CN(C(C)=O)c4ccccc4O3)nc12 (stereo not given) | -38.1% |
| COc1ccc(OC)c(NC(=O)CSc2nc3cc4c(cc3cc2C)CCC4)c1 | 20.5% |
| CN(C)c1ncc(C(=O)Nc2ccc(Oc3ccc4c(c3)OCO4)cc2)cn1 | 8.04% |
| Cc1cnc(C(=O)Nc2ncc(Cc3ccc(C#N)cc3)s2)cn1 | -30.4% |
| N#Cc1ccsc1NC(=O)C1COc2ccccc2C1 (stereo not given) | -10.4% |
| COc1cc(OC)cc(C(=O)N(Cc2ccccc2OC)Cc2cc3c(C)ccc(C)c3[nH]c2=O)c1 | 12.8% |
| CC1Oc2nc3ccccc3cc2CN(Cc2ccc(F)cc2)C1=O (stereo not given) | 3.19% |
| CC(=O)c1c(C)[nH]c(C(=O)Nc2ccc(N3CCCC3)cc2)c1C | 27.6% |
| Nc1cccc2c1C(=O)c1cccc(NC(=O)c3ccccc3)c1C2=O | 24.7% |
| O=C(Nc1ncc(Cc2ccccc2Cl)s1)c1ccncc1 | -29.4% |
